Results reported in PubChem BioAssay (NCI).
Values joined by “and” are separate entries in the source; they are usually repeats but may differ in a detail not shown here. Equal values may be shown once. The panel holds about 83,000 compounds, 20% with a hit somewhere; the sample as a whole holds those more often.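 Testing used 96-well plates and a 48-hour single-concentration exposure. Example: -40 means 40% of the starting cells died.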 Active and inactive are the calls of the source. Rule for the calls: active = growth percent below 10; inactive = the rest.

system: MDA-MB-468 breast; assay: NCI-60 one-dose screen, 48 h (100 = growth as untreated, 0 = no growth, -100 = all killed); conditions: 10 µM unless noted

Row | Compound | growth
1 | COc1ccc(C(c2cc(OC)c(OC)c(OC)c2)n2cncn2)cc1O (stereo not given) | 7.88% (active)
2 | CCC(=O)Oc1ccc(/C(=C(/C)Cc2cccc(OC)c2)c2ccc(OCCN(C)C)cc2)cc1 | 76.1% (inactive)
3 | O=C(Nc1ncc(Cc2ccc(Cl)cc2)s1)C1=NCCCCN1 | 102% (inactive)
4 | CCCCCCCCCCCCNCCCc1ccccc1 | 13% (inactive)
5 | COC(=O)/C=C/c1cc(O)c2c(c1)C(C(=O)OC)C(c1ccc(O)c(O)c1)O2 (stereo not given) | 27.3% (inactive) and 17.6% (inactive)
6 | CCNc1nc2ccc(Nc3ccnc4cc(Cl)ccc34)cc2[nH]1 | 21.8% (inactive)
7 | O=C(Nc1nc2cc(C(=O)N3CCN(C(c4ccccc4)c4ccccc4)CC3)ccc2o1)c1ccc(NC2CCCCC2)c([N+](=O)[O-])c1 | 75.2% (inactive)
8 | Nc1ccc(F)cc1F | 92.7% (inactive)
9 | N#C/C(=C\c1ccc(-c2ccc(Cl)cc2)o1)c1nc(-c2ccco2)cs1 | -26.7% (active)
10 | Fc1ccc(C(c2ccc(F)cc2)C(Cl)Cl)cc1 | 104% (inactive)
11 | CCc1ccc(Nc2cc(C)nc3nc(C)nn23)cc1 | -87.8% (active)
12 | COc1cc(NC(N)=NCCC(C)(C)c2ccc(C(F)(F)F)cc2)ncc1C#N | -39.1% (active)
13 | CC(C)(C)OC(=O)N1C/C(=C\c2ccccc2)C(=O)/C(=C/c2ccccc2)C1 | 112% (inactive)
14 | COc1cc(/C=C/c2cc(/C=C/c3ccc(O)c(OC)c3)n(C(=O)Nc3ccc(F)c(Cl)c3)n2)ccc1O | -27.6% (active)
15 | C#CC(=O)Nc1cccc(Nc2nc3c(c(NCc4ccccc4)n2)CCCC3)c1 | -54.7% (active)
